This note sets out measurements from the supplement of paper PMC6522484.

Each structure is given as a SMILES string. ± gives the standard deviation of the averaged measurements.

The first test deals with DLD1. Nature of the test: cell viability (CellTiter-Glo) relative to plate median (fraction of plate median); higher = more viable cells. The note with it: 5 µM; treatment time 24 h; reporter: 7TFP. An outline of the steps:
(§1)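 After seeding in 384-well plates, colorectal cancer cell lines carrying stable lentiviral TCF/Wnt firefly luciferase reporters (7TFP or TCF4/Wnt) were left 24 h. Library compounds were then added at a final 5 µM for 24 h. A Tecan F500 reader measured firefly luciferase or CellTiterGlo luminescence on parallel plates, with each well normalised to the plate median by webcellHTS2 (additive, no log transformation), and two independent replicates averaged.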
(ATP-based viability assays read luminescence as a measure of living cells.)
`Clc1ccc(CSC(Cn2ccnc2)c2ccc(Cl)cc2Cl)cc1` (stereo not given) returned a cell viability of 1.01 ± 0.015.
As for `CC(=O)S[C@@H]1CC2=CC(=O)CC[C@]2(C)[C@H]2CC[C@@]3(C)[C@@H](CC[C@@]34CCC(=O)O4)[C@H]12`, the cell viability is 1.11 ± 0.014.
For `CC[C@H](C)[C@@H]1NC(=O)[C@H](C)NC1=O` [Cyclo(alanylisoleucyl)], the cell viability is 1.05 ± 0.12.
In turn, `O=C1NCC(=O)N2CCCC12` (stereo not given) [Cyclo(glycylprolyl)] had a cell viability of 0.941 ± 0.037.
`O=c1cc(-c2ccccc2)oc2cc(O)cc(O)c12`: the cell viability was 1.01.
Still for that read-out and setting: with `CCOC(=O)[C@H](CCc1ccccc1)N[C@@H](C)C(=O)N1CCC[C@H]1C(=O)O` the figure was 0.971 ± 0.018; with `Cc1oc(C(C)O)c2c1C(=O)c1c(O)cccc1C2=O` (stereo not given) [Bhimamycin A], 1.14 ± 0.014.
Same read-out and setting: as for `CC(C)NCC(O)c1ccc2ccccc2c1` (stereo not given), the figure is 0.986 ± 0.035; as for `O=C1NS(=O)(=O)c2ccccc21`, 0.973 ± 0.052; as for `OC[C@H]1O[C@@H](Oc2ccc(O)cc2)[C@H](O)[C@@H](O)[C@@H]1O`, 0.965 ± 0.04.
In turn, `Cc1ccc2c(c1)CC[C@H]1CC(=O)CC[C@]21C` displayed a cell viability of 1.03 ± 0.035.
The compound `N[C@@H]1CONC1=O` displayed a cell viability of 1.04 ± 0.11.
Turning to `COc1cc(-c2oc3cc(O)ccc3c(=O)c2O)ccc1O`, the cell viability turned out to be 1.03 ± 0.014.
`Nc1ccc(C(=O)O)cc1` came in with a cell viability of 0.9785 ± 0.00071.
`COc1cc(OC)cc(OC)c1` showed a cell viability of 1.03 ± 0.028.
`CCN(CC)C(=O)c1cccc(C)c1`: the cell viability amounted to 0.954 ± 0.041.
`O=C1NC(Cc2ccc(O)cc2)C(=O)N2CCCC12` (stereo not given) [cyclo(prolyltyrosyl)] showed a cell viability of 0.9655 ± 0.0021.
Consider `CC1(C)S[C@@H]2[C@H](NC(=O)[C@H](C(=O)O)c3ccsc3)C(=O)N2[C@H]1C(=O)O`, for which the cell viability was determined as 1.09 ± 0.092.
With `CN[C@H]1CC[C@@H](c2ccc(Cl)c(Cl)c2)c2ccccc21`, the cell viability was 0.713 ± 0.26.
In turn, `O[C@H]1[C@H](O)[C@@H](O)[C@H](O)[C@@H](O)[C@H]1O` displayed a cell viability of 0.938 ± 0.03.
`CCCCc1nc(Cl)c(CO)n1Cc1ccc(-c2ccccc2-c2nnn[nH]2)cc1` registered a cell viability of 0.909 ± 0.09.
In turn, `CO/C=C/C(=O)c1cc2cnc3c(=N)cc(NC(C)=O)c([nH]1)c23` [Lymphostin] registered a cell viability of 1.08 ± 0.042.
The compound `CC/C(=C(/CC)c1ccc(O)cc1)c1ccc(O)cc1` gave a cell viability of 0.959 ± 0.072.
Same read-out and setting: as for `CC(O)(P(=O)(O)O)P(=O)(O)O`, the figure is 0.949 ± 0.073; as for `NC[C@@H]1O[C@H](O[C@H]2[C@@H](O)[C@H](O[C@@H]3[C@@H](O)[C@H](N)C[C@H](N)[C@H]3O[C@H]3O[C@H](CO)[C@@H](O)[C@H](O)[C@H]3N)O[C@@H]2CO)[C@H](N)[C@@H](O)[C@@H]1O`, 1.1 ± 0.035.
Consider `CCC(=O)OCC(=O)[C@@]1(OC(=O)CC)[C@H](C)CC2C3C([C@@H](O)C[C@@]21C)[C@@]1(C)C=CC(=O)C=C1C[C@H]3Cl` (stereo not given in full), for which the cell viability is 1.01 ± 0.014.
`CC(C)(S)[C@@H](N)C(=O)O` displayed a cell viability of 0.991 ± 0.027.
The compound `C=CC[C@@H]1/C=C(\C)C[C@H](C)C[C@H](OC)[C@H]2O[C@@](O)(C(=O)C(=O)N3CCCC[C@H]3C(=O)O[C@H](/C(C)=C/[C@@H]3CC[C@@H](O)[C@H](OC)C3)[C@H](C)[C@@H](O)CC1=O)[C@H](C)C[C@@H]2OC` yielded a cell viability of 1.02 ± 0.22.
Regarding `COc1ccc(-c2cc(=O)c3c(O)c(OC)c(OC)c(OC)c3o2)cc1OC`, the cell viability is 1.07 ± 0.085.
For the compound `CC(=O)O[C@H]1CC[C@]2(C)[C@H]3CC=C4[C@@H]5CC(C)(C)CC[C@]5(C(=O)O)CC[C@@]4(C)[C@]3(C)CC[C@H]2C1(C)C`, the cell viability came out at 1.06 ± 0.05.
`Cc1cc(C)cc(OCC2CNC(=O)O2)c1` (stereo not given) gave a cell viability of 0.964 ± 0.013.
In turn, `COC(=O)[C@@H]1[C@H]2C[C@H]3c4[nH]c5ccccc5c4CCN3C[C@@H]2CC[C@@H]1O` came in with a cell viability of 0.964 ± 0.033.
`CC1=C(/C=C/C(C)=C/C=C/C(C)=C/C=C/C=C(C)/C=C/C=C(C)/C=C/C2=C(C)C(=O)CCC2(C)C)C(C)(C)CCC1=O` [CANTHAXANTHIN (euglenanone)] registered a cell viability of 1 ± 0.021.
As for `CC1(C)C(=O)C=C[C@]2(C)[C@H]3CC[C@@]4(C)[C@H](c5ccoc5)OC(=O)[C@H]5O[C@]54[C@]3(C)C(=O)C[C@@H]12`, the cell viability is 1.02.
For `CC(COc1ccccc1)NC(C)C(O)c1ccc(O)cc1` (stereo not given), the cell viability turned out to be 1.03 ± 0.096.
For `CNCCc1ccccn1`, the cell viability was 0.835 ± 0.059.
On to `CCC(C)C(N)=O` (stereo not given) [2-Methylbutyramide], for which the cell viability turned out to be 1.06 ± 0.028.
`CC(CCc1ccccc1)NCC(O)c1ccc(O)c(C(N)=O)c1` (stereo not given) displayed a cell viability of 1.01 ± 0.12.
`COc1cc2c3cc1Oc1cc(ccc1O)C[C@@H]1c4c(cc(OC)c(O)c4Oc4ccc(cc4)C[C@@H]3N(C)CC2)CC[N+]1(C)C` gave a cell viability of 0.992 ± 0.012.
As for `CN1CCOC(c2ccccc2)c2ccccc2C1` (stereo not given), the cell viability was determined as 0.915 ± 0.048.

The next test concerns HCT116. Described as above. The note with it: 5 µM; treatment time 24 h; reporter: TCF4/Wnt. Put shortly: as §1
For the compound `Clc1ccc(CSC(Cn2ccnc2)c2ccc(Cl)cc2Cl)cc1` (stereo not given), the cell viability was determined as 0.932 ± 0.14.
In turn, `CC(=O)S[C@@H]1CC2=CC(=O)CC[C@]2(C)[C@H]2CC[C@@]3(C)[C@@H](CC[C@@]34CCC(=O)O4)[C@H]12` displayed a cell viability of 0.97 ± 0.04.
On to `CC[C@H](C)[C@@H]1NC(=O)[C@H](C)NC1=O` [Cyclo(alanylisoleucyl)], for which the cell viability turned out to be 1.165 ± 0.0071.
`O=C1NCC(=O)N2CCCC12` (stereo not given) [Cyclo(glycylprolyl)] returned a cell viability of 0.9365 ± 0.005.
Take `O=c1cc(-c2ccccc2)oc2cc(O)cc(O)c12`: the cell viability worked out at 1.02 ± 0.035.
Take `CCOC(=O)[C@H](CCc1ccccc1)N[C@@H](C)C(=O)N1CCC[C@H]1C(=O)O`: the cell viability was 1.11 ± 0.085.
As to `Cc1oc(C(C)O)c2c1C(=O)c1c(O)cccc1C2=O` (stereo not given) [Bhimamycin A], the cell viability is 0.958 ± 0.06.
Consider `CC(C)NCC(O)c1ccc2ccccc2c1` (stereo not given), for which the cell viability stood at 1.01 ± 0.042.
Compound `O=C1NS(=O)(=O)c2ccccc21` displayed a cell viability of 1.1 ± 0.085.
`OC[C@H]1O[C@@H](Oc2ccc(O)cc2)[C@H](O)[C@@H](O)[C@@H]1O` yielded a cell viability of 0.989 ± 0.072.
In turn, `Cc1ccc2c(c1)CC[C@H]1CC(=O)CC[C@]21C` yielded a cell viability of 1.05 ± 0.097.
Still for that read-out and setting: as for `N[C@@H]1CONC1=O`, the figure is 1.05 ± 0.035.
Consider `COc1cc(-c2oc3cc(O)ccc3c(=O)c2O)ccc1O`, for which the cell viability worked out at 1.12 ± 0.078.
In turn, `Nc1ccc(C(=O)O)cc1` yielded a cell viability of 0.996 ± 0.034.
Still for that read-out and setting: as for `COc1cc(OC)cc(OC)c1`, the figure is 1.02 ± 0.028; as for `CCN(CC)C(=O)c1cccc(C)c1`, 1.01 ± 0.05.
`O=C1NC(Cc2ccc(O)cc2)C(=O)N2CCCC12` (stereo not given) [cyclo(prolyltyrosyl)] gave a cell viability of 0.95 ± 0.023.
In turn, `CC1(C)S[C@@H]2[C@H](NC(=O)[C@H](C(=O)O)c3ccsc3)C(=O)N2[C@H]1C(=O)O` yielded a cell viability of 1.045 ± 0.0071.
Compound `CN[C@H]1CC[C@@H](c2ccc(Cl)c(Cl)c2)c2ccccc21` gave a cell viability of 0.386 ± 0.052.
The compound `O[C@H]1[C@H](O)[C@@H](O)[C@H](O)[C@@H](O)[C@H]1O` showed a cell viability of 0.922 ± 0.097.
For `CCCCc1nc(Cl)c(CO)n1Cc1ccc(-c2ccccc2-c2nnn[nH]2)cc1`, the cell viability came out at 0.921 ± 0.052.
For the compound `CO/C=C/C(=O)c1cc2cnc3c(=N)cc(NC(C)=O)c([nH]1)c23` [Lymphostin], the cell viability was 0.71 ± 0.12.
Same read-out and setting: as for `CC/C(=C(/CC)c1ccc(O)cc1)c1ccc(O)cc1`, the figure is 0.845 ± 0.021.
For the compound `CC(O)(P(=O)(O)O)P(=O)(O)O`, the cell viability came out at 0.943 ± 0.032.
Compound `NC[C@@H]1O[C@H](O[C@H]2[C@@H](O)[C@H](O[C@@H]3[C@@H](O)[C@H](N)C[C@H](N)[C@H]3O[C@H]3O[C@H](CO)[C@@H](O)[C@H](O)[C@H]3N)O[C@@H]2CO)[C@H](N)[C@@H](O)[C@@H]1O` gave a cell viability of 0.975 ± 0.064.
`CCC(=O)OCC(=O)[C@@]1(OC(=O)CC)[C@H](C)CC2C3C([C@@H](O)C[C@@]21C)[C@@]1(C)C=CC(=O)C=C1C[C@H]3Cl` (stereo not given in full) had a cell viability of 1.02 ± 0.014.
Same read-out and setting: with `CC(C)(S)[C@@H](N)C(=O)O` the figure was 0.956 ± 0.13; with `C=CC[C@@H]1/C=C(\C)C[C@H](C)C[C@H](OC)[C@H]2O[C@@](O)(C(=O)C(=O)N3CCCC[C@H]3C(=O)O[C@H](/C(C)=C/[C@@H]3CC[C@@H](O)[C@H](OC)C3)[C@H](C)[C@@H](O)CC1=O)[C@H](C)C[C@@H]2OC`, 1.05 ± 0.014.
The compound `COc1ccc(-c2cc(=O)c3c(O)c(OC)c(OC)c(OC)c3o2)cc1OC` yielded a cell viability of 1.19 ± 0.11.
On the same count and under the same terms, as for `CC(=O)O[C@H]1CC[C@]2(C)[C@H]3CC=C4[C@@H]5CC(C)(C)CC[C@]5(C(=O)O)CC[C@@]4(C)[C@]3(C)CC[C@H]2C1(C)C`, the figure is 1.11 ± 0.11; as for `Cc1cc(C)cc(OCC2CNC(=O)O2)c1` (stereo not given), 1.07 ± 0.1.
In turn, `COC(=O)[C@@H]1[C@H]2C[C@H]3c4[nH]c5ccccc5c4CCN3C[C@@H]2CC[C@@H]1O` had a cell viability of 1.08 ± 0.13.
For `CC1=C(/C=C/C(C)=C/C=C/C(C)=C/C=C/C=C(C)/C=C/C=C(C)/C=C/C2=C(C)C(=O)CCC2(C)C)C(C)(C)CCC1=O` [CANTHAXANTHIN (euglenanone)], the cell viability was found to be 0.899 ± 0.067.
On to `CC1(C)C(=O)C=C[C@]2(C)[C@H]3CC[C@@]4(C)[C@H](c5ccoc5)OC(=O)[C@H]5O[C@]54[C@]3(C)C(=O)C[C@@H]12`, for which the cell viability came to 0.974 ± 0.023.
The compound `CC(COc1ccccc1)NC(C)C(O)c1ccc(O)cc1` (stereo not given) returned a cell viability of 0.966 ± 0.091.
Regarding `CNCCc1ccccn1`, the cell viability came out at 0.979 ± 0.086.
`CCC(C)C(N)=O` (stereo not given) [2-Methylbutyramide] gave a cell viability of 1.05 ± 0.021.
In the case of `CC(CCc1ccccc1)NCC(O)c1ccc(O)c(C(N)=O)c1` (stereo not given), the cell viability was 1.08 ± 0.014.
Compound `COc1cc2c3cc1Oc1cc(ccc1O)C[C@@H]1c4c(cc(OC)c(O)c4Oc4ccc(cc4)C[C@@H]3N(C)CC2)CC[N+]1(C)C` registered a cell viability of 1.01 ± 0.1.
As for `CN1CCOC(c2ccccc2)c2ccccc2C1` (stereo not given), the cell viability amounted to 0.997 ± 0.1.
